In all, about 2,400 compounds went through this assay and about 580 (24%) were called active. The list is a sample of the results. A number with no mark means an inactive call.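 The calls were made as follows: active = activity change at or above the mean plus 3 SD of buffer wells without dofetilide, per plate; inactive = the rest.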

For this assay, the target named is Potassium voltage-gated channel subfamily KQT member 2 (Rattus norvegicus) (UniProt O88943). The assay is described as follows: rat KCNQ2 channel activation by compounds alone, confirmation, counter-screen for hERG block protector project, cell-based, CHO, FluxOR thallium flux (AID 1942).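 Also: normalized value minus buffer-control mean plus three SD of buffer wells.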 The settings on record: CHO-KCNQ2 cells, FluxOR thallium flux fluorescence; at 10 µM; stronger effect = higher value.
Chain of Potassium voltage-gated channel subfamily KQT member 2 (Rattus norvegicus) (O88943 whole entry, looked up): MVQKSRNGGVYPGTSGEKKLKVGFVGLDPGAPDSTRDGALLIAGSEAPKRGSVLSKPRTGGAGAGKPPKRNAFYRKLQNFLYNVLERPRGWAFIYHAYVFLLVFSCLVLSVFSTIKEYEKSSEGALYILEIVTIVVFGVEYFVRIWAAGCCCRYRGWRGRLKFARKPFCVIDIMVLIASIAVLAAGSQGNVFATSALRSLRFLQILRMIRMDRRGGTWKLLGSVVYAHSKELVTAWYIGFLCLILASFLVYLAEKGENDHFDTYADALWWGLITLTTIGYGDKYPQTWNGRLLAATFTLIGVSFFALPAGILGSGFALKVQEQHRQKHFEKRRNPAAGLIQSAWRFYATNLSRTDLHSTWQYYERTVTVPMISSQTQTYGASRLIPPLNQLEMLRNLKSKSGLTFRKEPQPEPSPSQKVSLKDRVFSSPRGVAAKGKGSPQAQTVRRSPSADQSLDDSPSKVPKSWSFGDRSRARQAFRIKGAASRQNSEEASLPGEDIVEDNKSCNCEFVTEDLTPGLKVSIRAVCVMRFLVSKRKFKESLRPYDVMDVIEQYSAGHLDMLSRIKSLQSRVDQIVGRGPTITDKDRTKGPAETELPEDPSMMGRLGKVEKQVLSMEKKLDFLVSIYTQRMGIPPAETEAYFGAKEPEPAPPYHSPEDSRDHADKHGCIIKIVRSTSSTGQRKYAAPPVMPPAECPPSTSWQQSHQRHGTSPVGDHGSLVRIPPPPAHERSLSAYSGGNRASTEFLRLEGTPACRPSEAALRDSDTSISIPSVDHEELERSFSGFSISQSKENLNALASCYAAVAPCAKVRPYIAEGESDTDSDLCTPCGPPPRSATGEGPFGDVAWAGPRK
`COC(=O)CNC(=S)NC(=O)c1ccc(C(C)(C)C)cc1`: the activity change, less the hit threshold is -13%.
For `COc1ccc2c(C(=O)CN3CCN(c4ccccc4)CC3)c[nH]c2c1`, the activity change, less the hit threshold was -21.6%.
Regarding `CC(C)Nc1nc(SCC(N)=O)nc(N2CCOCC2)n1`, the activity change, less the hit threshold was -13.5%.
Under `COc1ccc(CCNC(=O)c2cc3ccccc3oc2=O)cc1` stands -29%.
The value for `O=c1c(O)c(-c2cccs2)oc2ccccc12` was 95.3% (active); that for `COc1ccc(C(=O)NNC(=O)CSc2nnc(COc3ccccc3)n2C)cc1` was -15.5%.
As to `COc1ccc(S(=O)(=O)c2snnc2C)cc1`, the activity change, less the hit threshold is -14.8%.
Turning to `CCOC(=O)N1CCN(c2c(-c3ccc(C)c(C)c3)c(=O)c2=O)CC1`, the activity change, less the hit threshold is -10.9%.
`COC(=O)Cn1c(=O)c(=O)n(CC(=O)OC)c2ccccc21`: the activity change, less the hit threshold was -18.3%.
For `COC(=O)c1sccc1NS(=O)(=O)c1ccc(F)cc1F`, the activity change, less the hit threshold was -1.9%.
Under `N=c1sccn1CC(=O)Nc1ccccc1Cc1ccccc1` stands -16.3%; under `CC(C)(C)n1nnnc1C(c1cc2cc3c(cc2[nH]c1=O)OCCO3)N1CCSCC1` (configuration not stated), -17.4%; under `O=C(NC(=S)NNC(=O)c1cccs1)c1ccc(Br)o1`, -12.6%.
Take `COc1ccccc1NC(=S)N1CCCc2ccccc21`: the activity change, less the hit threshold is -23.2%.
The value for `CC1(C)CC2CC(C)(CN2C(=S)NC(=O)c2ccccc2Cl)C1` (configuration not stated) was 23.3% (active); that for `O=C(N/N=C/c1cc(Cl)ccc1O)c1ccccc1Br` was 6.8% (active); that for `O=C(NC(=S)N1CCc2ccccc21)c1ccccc1Cl` was 65.2% (active).
Under `CCCn1c(CC)nc([N+](=O)[O-])c1S(=O)(=O)c1ccccc1` stands -4.3%; under `Cc1ccc(CS(=O)(=O)c2ncc(Cl)c(C(=O)Nc3nnc(C)s3)n2)cc1`, -0.8%; under `CCOc1ccc2nc(/N=C/c3nc(-c4ccc(Br)cc4)oc3O)sc2c1`, -9.3%.
As to `C=CCN(CC=C)C(=S)NC(=O)c1ccc(OC)c(Br)c1`, the activity change, less the hit threshold was 46% (active).
As for `CC(Oc1ccc(Cl)cc1)/C(N)=N/O` (configuration not stated), the activity change, less the hit threshold was -19.6%.
Under `COC(=O)c1ccc(NN=Nc2ccc(C)cc2)cc1` stands -4.6%.
Under `CCOC(=O)C(=CNc1ccc(N2CCOCC2)cc1)C(=O)OCC` stands 0.3% (active).
The value for `COc1ccccc1C1C(C(=O)c2ccc(C)o2)=C(O)C(=O)N1c1cc(C)on1` (configuration not stated) was -9.3%; that for `O=C(Nc1ncc(Br)s1)C(Cc1ccccc1)n1cccc1` (configuration not stated) was -5.9%.
Consider `C=CCn1c(SCC(=O)Nc2cccc(C)c2)nnc1-c1cnccn1`, for which the activity change, less the hit threshold is -26.8%.
Turning to `S=C(Nc1ccc(Cl)cc1)c1nc2ccccc2s1`, the activity change, less the hit threshold is 7.4% (active).
Under `O=C(CN1C(=O)COc2ccccc21)NNC(=O)Nc1ccccc1F` stands -21.5%; under `CNC(=S)N/N=C/c1cc(Br)cc(Br)c1O`, -6.6%.
Take `Cc1ccc([N+](=O)[O-])c2c1C(N1CC(C)OC(C)C1)C(C)(C)O2` (configuration not stated): the activity change, less the hit threshold was -14.4%.
With `COc1cc(NC(=O)CSc2ncnc3sc4c(c23)CCC(C)C4)c(C(=O)O)cc1OC` (configuration not stated), the activity change, less the hit threshold is 89.6% (active).

Values taken from PubChem BioAssay AID1942 (Johns Hopkins Ion Channel Center, 2009).
